Bioassay records from PubChem BioAssay.
HT1080-NT tox: kills 2HG-producing HT-1080-NT fibrosarcoma cells. HT-1080-NT fibrosarcoma viability, CellTiter-Glo ATP luminescence, 48 h. Potency, µM (titrated, usually from 46.1 µM), most hits filed as cytotoxic. 1.6% of 360,000 active;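 also: NT is the 2HG producing partner of a matched IDH1 knockdown line; nearly all actives have a fitted effect of over 55% in size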
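Viability by CellTiter-Glo luminescence after 48 h compound exposure at 37C of HT-1080-NT cells (750/well, RPMI, 5% FBS). % activity scaled between DMSO wells and medium-only wells, then curve-fitted and categorized by curve class.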
DT40 TDP1 no CPT: qHTS for Inhibitors of human tyrosyl-DNA phosphodiesterase 1 (TDP1): qHTS in cells in absence of CPT | DT40 Tdp1-/- hTDP1 cells, no CPT, ATP luminescence, 48 h | Potency, µM (top dose mostly 46.2 µM), usual class: inhibitors | 15% of 420,000 active | AID 686978, 2013; also: nearly all actives have a fitted effect of over 55% in size
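DT40 Tdp1-/-;hTDP1 cells, no CPT (DMSO vehicle only), 400 cells/well; compounds pin-transferred; ≥48 hr, 37 °C; CellTiter-Glo 30 min RT dark, luminescence read.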
KB-V1 cytotox: kills drug-selected multidrug resistant KB-V1 cells; KB-V1 MDR cells viability, CellTiter-Glo, 72 h; Potency, µM (titrated, usually from 46.1 µM), most hits filed as cytotoxic; 3.4% of 400,000 active; AID 1347076; also: nearly all actives have a fitted effect of over 60% in size
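Cytotoxicity toward P-gp-expressing KB-V1 cells was determined as loss of CellTiter-Glo luminescence after 72 h at 37 degrees C. Compounds were tested in quantitative HTS format across a concentration range, with curves fitted to normalized data.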
HT1080 IDH1KD tx: toxicity to HT-1080 IDH1 knockdown cells (counter line); HT-1080 IDH1 knockdown viability, ATP luminescence, 48 h; Potency, µM (series often up to 46.1 µM), most hits filed as cytotoxic; 2% of 360,000 active
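In this qHTS, HT-1080 cells depleted of IDH1 are exposed for 48 h at 37 °C to compound titrations. Toxicity is scored from CellTiter-Glo luminescence, with DMSO as full viability and medium alone as none.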
DT40 TDP1 CPT: growth inhibition of DT40 Tdp1-/-;hTDP1 cells with camptothecin (screen for TDP1 inhibitors). chicken DT40 Tdp1-/-;hTDP1 cells + 20 nM CPT, ATP luminescence, 48 h. Potency, µM (doses to about 46.2 µM), actives largely listed as inhibitors. 12% of 420,000 active. AID 686979; also: nearly all actives have a fitted effect of over 55% in size
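Chicken DT40 Tdp1-/- cells complemented with human TDP1, 400 cells/well, exposed to compounds plus 20 nM camptothecin for at least 48 h at 37 C; viability read as ATP content by CellTiter-Glo luminescence.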
KB-3-1 tox: KB-3-1 parental cell cytotoxicity | AID 1347075 | Potency, µM (series often up to 46.1 µM), most hits filed as cytotoxic | 1.4% of 400,000 active | KB-3-1 viability, CellTiter-Glo ATP luminescence, 72 h; also: nearly all actives have a fitted effect of over 60% in size
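Cytotoxicity measured as CellTiter-Glo luminescence after 72 h at 37 C. Compound titrations were pinned onto drug-naive KB-3-1 parental adenocarcinoma cells grown in DMEM with 10% FBS, and normalized data fitted to concentration-response curves.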
A number is an active result; . = inactive; ? = inconclusive; / = no result given; [ ] = dose if it differs, or a comment. This is a sample that favours compounds with a hit; in the whole collection about 19% have one here. Calls follow the shape of the dose curve; as a rule, active = well fitted curve in the direction sought with a large enough effect; inconclusive = small, poorly fitted or top-dose-only effect, or another doubt; inactive = no such curve, though single readings can be large; an effect the other way counts as inactive or inconclusive.

SMILES | HT1080-NT tox | DT40 TDP1 no CPT | KB-V1 cytotox | HT1080 IDH1KD tx | DT40 TDP1 CPT | KB-3-1 tox
Cc1nn(C)c2c1c(-c1ccccc1)cc(=O)n2C(C)C(=O)NCc1ccc(F)cc1 (stereo unspecified) | / | ? | . | / | ? | .
N#Cc1c(N(CC(=O)O)CC(=O)O)sc(C(=O)O)c1CC(=O)O | / | . | / | / | . | /
O=c1oc2ccc(Br)cc2cc1S(=O)(=O)c1ccc(F)cc1 | ? | . | ? | 15µM | . | 29µM
CCN(CC)c1ccc(-n2c(C)c(C(C)=O)c(C(C)=O)c2C)cc1 | . | 10µM | 18µM | . | 23µM | ?
CCNC(=O)c1cc2c(c(-c3cccc(-c4ccccc4F)c3)n1)[C@H](CCO)N(C(=O)CC)C2 | ? | 5.8µM | 18µM | ? | 7.3µM | ?
COc1ccc(OC)c(S(=O)(=O)NC(=O)C2(C)CCN2C(=O)Cc2ccccc2)c1 (stereo unspecified) | . | . | . | . | . | .
COc1ccc([C@H]2CC(=O)C[C@@H](CCn3cc(-c4ccncc4)nn3)O2)cc1 | . | ? | . | . | . | .
COc1ccc2c(c1)C(=NO)c1cc(OC)ccc1-2 | . | ? | . | . | ? | .
COc1ccc(-c2nc3ccc(NC(C)=O)cc3c(=O)n2Cc2ccccc2)cc1COc1ccc(NC(C)=O)cc1 | . | 11µM | / | . | ? | /
COc1ccc(-c2cc(C(=O)Nc3ccc(S(N)(=O)=O)cc3)c3ccccc3n2)cc1OC | . | ? | . | ? | . | .
O=C(Nc1ccc(S(=O)(=O)N2CCCC2)cc1)c1ccc(CN2CCc3ccccc3C2)cc1 | . | 4.11µM | ? | ? | 8.2µM | ?
Oc1ccc(/C=N/NC(=S)NC2CC3CCC2C3)cc1 (stereo unspecified) | ? | ? | . | . | ? | .
COc1ccc(CCNC(=O)C(=O)NCC(c2ccc3c(c2)OCO3)N2CCOCC2)cc1OC (stereo unspecified) | / | . | / | / | . | /
COc1cccc(NC(=O)CN(C)CC(=O)Nc2ccc(C)c([N+](=O)[O-])c2)c1 | . | 10µM | ? | . | ? | .
CCOCCCNC(=O)c1ccc(OC)c(OC2CCN(C(C)C)CC2)c1 | . | . | . | . | . | .
CCC(=O)NC(c1ccco1)c1cc(Br)c2cccnc2c1O (stereo unspecified) | / | / | . | / | / | .
CCCC12CN3CC(C)(CN(C1)C3c1cn(CC)c3ccccc13)C2=O (stereo unspecified) | / | ? | . | / | ? | .
Cc1cccc(-n2c3nc(=O)[nH]c(=O)c-3cc3c(Cl)cccc32)c1C | / | 0.581µM | . | / | 0.82µM | .
CCC(C)[C@H]1CNCCN1CCc1cc(C(F)(F)F)cc(C(F)(F)F)c1 (stereo partly specified) | . | 18µM | . | . | ? | .
CC(=O)N1c2ccccc2CC1C(=O)N1CCN(c2ccccc2F)CC1 (stereo unspecified) | / | . | . | / | ? | .
COc1ccc(CNC(=O)C2CCN(Cc3nc(-c4ccc(OC)c(OC)c4)oc3C)CC2)cc1 | / | ? | . | / | ? | .
CCOc1cc(CNCC(O)c2ccccc2)cc(Cl)c1OC (stereo unspecified) | . | . | . | . | ? | .
CC(=O)CC1c2cc(F)ccc2C=C(c2ccsc2)N1c1ccc(C#CC2(O)CCCCC2)cc1 (stereo unspecified) | ? | 23µM | ? | ? | ? | ?
CCn1c(CNC(=O)Cc2ccc(OC)cc2)nnc1SCCOc1ccccc1 | . | 16µM | . | . | ? | .
CCc1ccccc1NC(=O)Cn1cc(C(=O)c2ccc(Cl)cc2)c(=O)c2ccc(C)nc21 | / | . | . | / | . | .
SMILES | HT1080-NT tox | DT40 TDP1 no CPT | KB-V1 cytotox | HT1080 IDH1KD tx | DT40 TDP1 CPT | KB-3-1 tox
C=C(C)COc1ccc(-c2[nH]ncc2-c2ccccc2OC)c(O)c1 | 18µM | 26µM | ? | 18µM | 26µM | ?
CCCCOC(=O)c1ccc(NC(C)=O)cc1 | . | . | . | . | . | .
CC1=C(C(=O)N2CCOCC2)CC(CC(=O)NC2CCCCC2)C(=O)N1Cc1ccc(F)cc1 (stereo unspecified) | . | . | . | . | . | .
CC(C)(C)C1CCC(OC(=O)C[N+]2(C)CCCCC2)CC1 (stereo unspecified) | . | 10.3µM | . | . | ? | .
Cc1cc(C(=O)NCc2cccc(Br)c2)c2c(C)nn(-c3ccccc3)c2n1 | / | . | . | / | . | .
CCOc1nc2c(c(=O)n(C)c(=O)n2C)n1Cc1ccccc1Cl | . | 11.6µM | 4.11µM | . | 16.4µM | ?
CC(C)(C)OC(=O)N1CCC[C@@H]1C(=O)N1CCC[C@@H]1C(=O)NCc1ccccc1Cl | . | . | . | . | . | .
CC(=O)c1cccc(NC(=O)Nc2cccs2)c1 | . | ? | . | . | 16µM | .
CCOC(=O)C1CCCN(S(=O)(=O)c2ccc3c4c2CC(=O)N4CC(C)S3)C1 (stereo unspecified) | . | 18µM | . | . | ? | .
O=C(CSc1ccccc1)NCc1ccc2c(c1)CCN2C(=O)c1ccccc1 | / | . | . | / | . | .
C/C(=N\NC(=O)c1cc(Cl)ccc1O)c1ccc(Br)s1 | . | ? | 21µM | ? | ? | ?
Cc1cc2nc3ccc(N(C)C)cc3nc2cc1N | . | 15µM | . | . | ? | ?
S=C(NCc1ccccc1)C(=S)NCc1ccccc1 | . | . | . | . | . | .
Cc1ccc(N(C(=O)Cn2nnc(-c3ccccc3)n2)C(C(=O)NC2CCCCC2)c2ccccn2)cc1C (stereo unspecified) | . | ? | 1.2µM | . | ? | .
Cc1[nH]nc(Nc2ccc(Br)cc2)c1[N+](=O)[O-] | . | 18µM | . | . | 21µM | .
COc1ccc(NC(=O)C[C@H]2C(=O)N(c3ccc(Br)cc3)C[C@@H]2c2ccc(OC)cc2)cc1 | . | 21µM | . | . | ? | .
CCOC(=O)c1cnc2ccc(C)cc2c1Nc1ccc(N2CCOCC2)cc1 | ? | ? | . | ? | ? | ?
Cc1c(C(=O)NCc2cccc([N+](=O)[O-])c2)sc(=O)n1Cc1cccc(F)c1 | . | . | ? | . | ? | .
COc1ccc(CC(=O)OCC(=O)Nc2ccc(Cl)cc2C)cc1 | . | . | . | . | . | .
Cc1ccccc1NC(=O)c1ccc(CN(c2ccccc2)S(=O)(=O)c2ccccc2)cc1 | . | ? | 10µM | . | ? | .
O=C(COC(=O)C1CCC1)Nc1cc(S(=O)(=O)N2CCCCC2)ccc1Cl | . | . | . | . | . | .
